From PubChem
HT1080-NT tox – kills 2HG-producing HT-1080-NT fibrosarcoma cells; HT-1080-NT fibrosarcoma viability, CellTiter-Glo ATP luminescence, 48 h; Potency, µM (highest dose often 46.1 µM), for inactives: at the top dose activity, negative = less viability, actives largely listed as cytotoxic; 1.6% of 360,000 active; AID 686970;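 further: NT is the 2HG producing partner of a matched IDH1 knockdown line; potency means the concentration at half of the fitted maximal effect; 0% = DMSO-treated cells and -100% = media-only wells without cells; nearly all actives have a fitted effect of over 55% in size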
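Viability of the 2HG-overproducing fibrosarcoma line after 48 hours of compound exposure at 37 degrees C was determined by luminescence with CellTiter-Glo, and concentration-effect curves were then fitted and categorized.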
Giardia killer – Giardia lamblia killing; Giardia lamblia trophozoite viability; activity change, % at 7.66 µM, hits read low; 0.15% of 340,000 active; AID 540267; in the data active means activity change below about -80%; inconclusive means between about -30% and that limit;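 further: parasites exposed to compound for two days anaerobically before the ATP read; on the % scale 0 is the no-effect control and ±100 the full control effect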
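Compounds were tested on trophozoites seeded at 100 cells/well and held 48 hrs at 37 deg C anaerobically. An ATP-based luminescent kit measured the remaining live cells.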
IL-1B inflam inh – blocks inflammasome-driven IL-1 beta release; THP-1 LPS/ATP IL-1B secretion, AlphaLISA, 16 h; stronger effect = lower value; activity change, % at 57.5 µM; 4.7% of 360,000 active; in the data active means activity change below about -50%; inconclusive means mostly about -30% to -49%; further: on the % scale 0 is the no-effect control and ±100 the full control effect
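Secreted IL-1B measured by AlphaLISA bead assay after 16 h compound exposure of THP-1 cells; compounds (final up to 57.5 uM) added 1 h before LPS (250 ng/mL) and ATP (1.25 mM) stimulation; lower signal means less secretion.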
TGFb SMAD3 inh – blocks TGF-b signaling. HepG2 CAGA-GFP TGF-b/SMAD3 reporter, GFP fluorescence, 18 h; TGF-beta stimulated, 500 pg/mL final. Potency, µM (series often up to 46.1 µM), for inactives: top-dose activity, negative = inhibition, most hits filed as inhibitors. 1.2% of 410,000 active; further: potency means the concentration at half of the fitted maximal effect; on the % scale 0 is the no-effect control and ±100 the full control effect; nearly all actives have a fitted effect of over 65% in size
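Using HEPG2 CAGA-GFP reporter cells at 1000 cells/well, we pinned test compounds, stimulated with recombinant TGF-beta (500 pg/mL final) and measured total well GFP after 18 h.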
HT1080 IDH1KD tx – HT-1080 IDH1 knockdown cell toxicity (counter line). 2% of 360,000 active. Potency, µM (highest dose often 46.1 µM), for the others: top-dose activity, negative = toxicity, actives largely listed as cytotoxic. HT-1080 IDH1 knockdown viability, ATP luminescence, 48 h;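 further: potency means the concentration at half of the fitted maximal effect; 0% = DMSO wells and -100% = cell-free medium wells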
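Knockdown cells (IDH1KD HT-1080) received compounds 2 h after plating at 750 cells/well and were kept 48 h at 37 °C in 5% FBS RPMI. A CellTiter-Glo luminescence read gave % activity for curve fitting.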
HepG2 tox – HepG2 cytotoxicity, counter-screen for TGF-b inhibitors; HepG2 CAGA-GFP viability, ATP luminescence, 18 h; Potency, µM (titrated, usually from 46.1 µM), for inactives: top-dose activity change, negative = cytotoxicity, actives largely listed as cytotoxic; 0.76% of 410,000 active; further: potency means the concentration at half of the fitted maximal effect
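CellTiter-Glo luminescence gave cytotoxicity after 18 hours at 37 degrees C. The cells were HepG2 CAGA-GFP in 1% FBS DMEM, stimulated with 500 pg/mL TGF-beta after compound addition. %Activity was normalised to no-cell wells (complete cell-killing) and DMSO (no toxicity), and curves were fitted and classified.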
The depositor's hits bear a star; ? = inconclusive; . = no result given. Most compounds without a hit are left out; they make up all but 6.5% or so of the library. Unless noted, the call rests on the fitted dose curve; in most records, active means well fitted curve in the direction sought with a large enough effect; inconclusive means small, poorly fitted or top-dose-only effect, or another doubt; inactive means no such curve, though single readings can be large; an effect the other way counts as inactive or inconclusive.

SMILES	HT1080-NT tox	Giardia killer	IL-1B inflam inh	TGFb SMAD3 inh	HT1080 IDH1KD tx	HepG2 tox
CN(C)c1ccc(/C=C/c2ccnc3ccccc23)c(F)c1	.	.	.	?	.	-51%
Cc1cccc(NC(=O)CN2C(=O)S/C(=C\c3ccc(O)c([N+](=O)[O-])c3)C2=O)c1	-3%	?	7	-10%	-8%	-21%
COc1ccc(CCN2CCCn3c2nc2c3c(=O)n(CC(N)=O)c(=O)n2C)cc1OC	19%	11	5	0%	19%	12%
CCO[C@H]1OC(C(=O)N2CCN(Cc3ccccc3)CC2)=C[C@@H](C2CCCCC2)[C@@H]1CCCO	-2%	2	-60*	?	-4%	-21%
CCc1ccccc1N(CC(=O)NCc1ccco1)C(=O)CCC(=O)Nc1ccccn1	0%	-1	3	-3%	4%	2%
CCc1cccc(CC)c1NC(=S)N(CCN(C)C)C(C)c1cccnc1 (stereo not drawn)	-7%	-4	?	-18%	-8%	-4%
Cc1cc2c(OCC(O)CNC(C)(C)C)cccc2[nH]1 (stereo not drawn)	1%	11	13	?	5%	1%
COCCNC(=O)Cn1cc(S(=O)(=O)N2CCN(c3ccccc3F)CC2)c2ccccc2c1=O	27%	5	-6	1%	1%	-3%
Cc1ccc(-c2nnn(CC(=O)N(Cc3cccs3)C(C(=O)NC3CCCC3)c3ccncc3)n2)cc1 (stereo not drawn)	16µM*	14	-16	?	?	-18%
O=c1[nH]c2ccc(NS(=O)(=O)c3ccc4ccccc4c3)cc2[nH]1	-5%	-9	-7	8%	-14%	-17%
COc1ccc(Cl)cc1Nc1sc(C(=O)c2ccccc2)c(N)c1C(=O)Nc1ccccc1	.	.	.	16µM*	.	-33%
Cc1ccc(S(=O)(=O)c2nc(-c3ccco3)oc2N2CCC(C)CC2)cc1	-2%	-8	-74*	?	-5%	-35%
O=C(C[n+]1cccc(CNC(=O)c2ccc(OC(F)F)cc2)c1)Nc1ccc(F)cc1	-3%	-7	-16	40%	3%	24%
Cc1nn(CCC(=O)N2CCN(S(=O)(=O)c3ccccc3)CC2)c(C)c1C	2%	4	14	16%	4%	4%
Clc1ccc(-c2csc3ncnc(Cl)c23)cc1	-10%	1	-89*	-2%	-7%	-1%
CN(C)CCNC(=O)C(=O)Nc1cc2c3c(c1)CCC(=O)N3CCC2	0%	-11	-1	0%	1%	2%
OCC1(Cc2cccc(F)c2)CCN(Cc2cccc3nccnc23)CC1	-16%	-19	?	2%	-22%	-11%
COc1ccc(C[C@H]2CN3C(=NC[C@@H]3C(C)C)N2C[C@H](C)NC(=O)c2ccc(C)c(Br)c2)cc1	-10%	4	-57*	?	-26%	-58%
O=S1(=O)CCN2C(=N1)Sc1c2ccc2c1CCCC2	7%	-18	4	18%	-14%	-4%
CC(=O)OC1[C@H](Oc2c(O)c(C)c3c4c2[C@@H](C)CC[C@@H]4[C@@H](C)C[C@@H]3C=C(C)C)OC[C@@H](O)[C@@H]1O (stereo partly drawn)	-22%	0	-3	11µM*	10%	-48%
Cc1cc(NC(=O)COC(=O)C(Nc2ccc(C(F)(F)F)cc2Cl)C(C)C)no1 (stereo not drawn)	18µM*	9	-13	?	?	-55%
Cc1ccc2c(c1)c1c(n2CC(O)CNC2CCCCC2)CCCC1 (stereo not drawn)	21µM*	29	-112*	?	16µM*	-104%
O=C1NC(c2ccccc2)N=C2Oc3ccccc3C=C12 (stereo not drawn)	?	-13	-54*	-26%	?	-14%
CCCCn1c(=NC(=O)c2c(-c3c(F)cccc3Cl)noc2C)c(C(=O)OCC)cc2c(=O)n3ccccc3nc21	.	.	.	-27%	.	-11%
O=S(=O)(c1ccc(N2CCN(S(=O)(=O)c3ccccc3)CC2)nc1)N1CCCC1	3%	5	-1	5%	-5%	-10%
SMILES	HT1080-NT tox	Giardia killer	IL-1B inflam inh	TGFb SMAD3 inh	HT1080 IDH1KD tx	HepG2 tox
Cc1cc(C)n(-c2ccc(C(=O)Nc3cccc(S(=O)(=O)N(C)C)c3)cc2)n1	1%	11	0	?	-20%	1%
COc1ccc(-c2csc(NC(=O)c3c(C)noc3C)n2)cc1	3%	3	-52*	?	1%	0%
CCN(CC)CCN(C(=O)c1ccc2c(c1)OCCO2)c1nc2c(Cl)cccc2s1	-10%	-7	-66*	-1%	-17%	-3%
CN1CCN(C(=O)c2cc3c(c(-c4cccc(Br)c4)n2)[C@@H](CCO)N(S(=O)C(C)(C)C)C3)CC1 (stereo partly drawn)	23%	.	7	-6%	6%	-2%
CC(=O)Nc1ccccc1C(=O)N1CCN(c2cccc(C)c2C)CC1	-4%	7	-27	-3%	11%	-21%
O=C1NC[C@H](Cc2ccccc2)N(C[C@H]2CCCN2C[C@H](Cc2ccccc2)N2C[C@H](Cc3ccccc3)N(CC3CCCCC3)C(=O)C2=O)C1=O	?	-5	-78*	?	?	7.1µM*
O=C(N/N=C/c1ccccc1)c1n[nH]c2c1CCCC2	?	-28	?	-34%	?	-15%
COc1cc(/C=C2\SC(=O)N(CCN)C2=O)ccc1OS(=O)(=O)c1cc(C)ccc1C	?	-3	-109*	?	?	-100%
O=c1cc(CCl)nc2sc3ccccc3n12	16µM*	-5	-59*	?	?	16µM*
CC1=C(C(=O)N(C)C)CC(CC(=O)NC2CCCCC2)C(=O)N1Cc1ccc(C(C)(C)C)cc1 (stereo not drawn)	-10%	.	-5	-4%	16%	-18%
CCN(CC)C(=O)CN(c1cc2c(cc1OC)oc1ccccc12)S(=O)(=O)c1ccc(C)cc1	0%	-19	28	6%	-6%	0%
O=C(Nc1ccccc1Oc1cccnc1)C1CCCN(C/C=C/c2ccc(F)cc2)C1 (stereo not drawn)	-2%	9	-59*	-2%	-23%	-2%
CCc1ccc(C(=O)COC(=O)CNC(=O)CNS(=O)(=O)c2ccccc2)cc1	2%	-8	0	0%	15%	-12%
Cc1cccc(C)c1OCc1cc(C(=O)N2CCC(c3ccncc3)CC2)no1	?	7	-68*	?	-19%	-15%
CN(c1cccc(NC(=O)c2ccc(C(C)(C)C)cc2)c1)S(C)(=O)=O	23µM*	-21	?	-1%	?	-24%
CCOC(=O)c1ccc(N2C(=O)c3n[nH]c(-c4ccco4)c3C2c2ccc(C(=O)OC)cc2)cc1 (stereo not drawn)	.	.	.	?	.	-39%
COC(=O)C1=C(C)N(Cc2ccccc2)C(=NCc2ccc(OC)cc2)N[C@H]1c1ccccc1	-21%	-12	-52*	?	?	-84%
